Source: PubChem BioAssay (National Center for Advancing Translational Sciences (NCATS))
Shown are actives, neighbours in structure and some others; about 5.3% of the full set was active somewhere.
JMJD2A Tudor – JMJD2A Tudor domain (human) inhibition. AlphaScreen JMJD2A-Tudor / H3K4me3 peptide binding. 390,000 tested, 4.4% active. AID 504339. Potency, µM (series often up to 114 µM), usual class: inhibitors; note: nearly all actives have a fitted effect of over 50% in size
TDP1 inh – TDP1 (human) enzyme inhibition; Q9NUW8; recombinant TDP1, AlphaScreen DNA substrate cleavage; Potency, µM (highest dose often 130 µM), actives largely listed as inhibitors; 350,000 tested, 0.28% active; note: nearly all actives have a fitted effect of over 40% in size
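E. coli-derived human Tdp1, 1 nM final. Cpd preinc 15 min RT; substrate 15 nM final, 5 min RT; AS bead mix 10 ug/ml final, 10 min RT. Signal loss = tyrosine-FITC cleavage. No-enzyme wells = max signal.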
BAZ2B block – inhibitors of human BAZ2B bromodomain; Q9UIF8; AlphaScreen BAZ2B-H3K14Ac peptide displacement; Potency, µM (series often up to 114 µM), usual class: inhibitors; 360,000 tested, 4.4% active; AID 504333; note: nearly all actives have a fitted effect of over 60% in size
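AlphaScreen displacement: compounds (up to 110uM) incubated 30 min at room temperature with a preformed 50 nM BAZ2B/50 nM biotinylated H3K14Ac peptide complex in PBS pH 7.4 with Tween-20. Donor and acceptor beads at 10 ug/mL final added, 20 min light-protected before reading.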
HP1b binding inh – HP1-beta chromodomain-methylated histone interaction inhibition; P83916; AlphaScreen HP1-beta / biotin-H3K9me3 peptide binding; 390,000 tested, 0.56% active; AID 540317; Potency, µM (doses to about 114 µM), most hits filed as inhibitors; note: nearly all actives have a fitted effect of over 70% in size
Target sequence (P83916 whole entry, looked up): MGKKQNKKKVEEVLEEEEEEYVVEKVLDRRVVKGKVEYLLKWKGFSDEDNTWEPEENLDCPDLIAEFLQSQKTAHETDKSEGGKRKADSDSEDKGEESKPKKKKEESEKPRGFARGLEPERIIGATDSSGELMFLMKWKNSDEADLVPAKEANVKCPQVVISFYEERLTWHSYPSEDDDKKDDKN
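HP1-beta protein (50 nM final) preincubated 30 min at room temperature with biotinylated H3(1-18)K9me3 peptide (50 nM) in PBS pH 7.4, 0.01% Tween-20, then compound added for 30 min. AlphaScreen streptavidin donor/nickel chelate acceptor beads (10 ug/mL final), 30 min dark, luminescence read.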
Six1-Eya2 blk – inhibitors of human Six1/Eya2 interaction; AlphaScreen GST-Six1/His-Eya2 binding, biochemical; active compounds read low; Q15475+O00167; 360,000 tested, 0.56% active; activity change, % (no concentration beside the values); in the data active = activity change below about -65%; inconclusive = mostly about -30% to -63%
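Six1/Eya2 binding was read as AlphaScreen signal after compounds were pinned into GST-Six1 plus His-tagged Eya2 (5X stock 250/500 nM) in pH 8.0 Tris/NaCl/TCEP buffer, beads added, then incubated 1 h, 37 C, dark.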
CtBP-E1A inh – CtBP/E1A binding inhibition | AlphaScreen GST-E1A/His-CtBP binding, 1536-well; active compounds read low | 340,000 tested, 0.49% active | AID 651724 | activity change, % (test concentration not listed); in the data active = activity change below about -65%; inconclusive = mostly about -30% to -63%
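Steps: dispense buffer (Tris pH 8.0, NaCl 300 mM, TCEP 1 mM, BSA, Tween 20); add 5X protein mix (GST-E1A, His-CtBP, 125 nM each); pin 23 nL compound; 2 h at 37 °C, dark; add 5X beads (50 ug/mL); 1 h; read.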
Of the large screens only hits and unclear results are named; the others gave an inactive call. Unless noted, calls come from the whole dose curve; as a rule, active = well fitted inhibition curve with a large enough effect; inconclusive = small, poorly fitted or top-dose-only effect; inactive = no such curve, though single readings can be large or run the other way.

CC(=O)Nc1ccc(C(=O)OCC(=O)N2CCN(C(=O)c3ccco3)CC2)cc1	none
CC(C)(C)NC(=O)[C@@H]1CN(Cc2cccnc2)CCN1C[C@@H](O)C[C@@H](Cc1ccccc1)C(=O)N[C@H]1c2ccccc2C[C@H]1O	JMJD2A Tudor 89.1µM (no result: TDP1 inh, BAZ2B block)
CCOc1ccc(/C=N/N2C(C)CCCC2C)cc1OC (stereo unspecified)	none (no result: TDP1 inh)
O=C(CSc1n[nH]c(-c2ccccn2)n1)Nc1ccc(Cl)cc1	JMJD2A Tudor 10µM, BAZ2B block 5.01µM, Six1-Eya2 blk -90.8, CtBP-E1A inh -92.4
CCOC(=O)CSc1nc(C)[nH]c1[N+](=O)[O-]	none
CCCn1c(SCC(O)c2ccccc2)nc2ccccc21 (stereo unspecified)	BAZ2B block inconclusive (no result: Six1-Eya2 blk, CtBP-E1A inh)
O=C(N/N=C/c1ccncc1)c1cc([N+](=O)[O-])cc([N+](=O)[O-])c1O	JMJD2A Tudor 79.4µM, BAZ2B block inconclusive
O=C(/C=C/c1ccco1)OCC(=O)N1CCCCC1	TDP1 inh 7.08µM (no result: BAZ2B block)
Cc1cccc(NS(=O)(=O)c2ccc3c(c2)C(C)(C)C(=O)N3C)c1	none (no result: Six1-Eya2 blk, CtBP-E1A inh)
CO[C@H]1COC(=O)[C@H]2CCCN2C(=O)[C@@H](C)COC(=O)C/C=C\[C@@H]1C	none (no result: JMJD2A Tudor, BAZ2B block, HP1b binding inh, Six1-Eya2 blk, CtBP-E1A inh)
Nc1c(C(=O)Nc2ccccc2)nnn1Cc1ccc(F)cc1Cl	BAZ2B block inconclusive (no result: Six1-Eya2 blk, CtBP-E1A inh)
COC(=O)c1ccccc1NC(=O)C1(c2cccs2)CCOCC1	JMJD2A Tudor inconclusive (no result: Six1-Eya2 blk, CtBP-E1A inh)
COC(=O)c1ccccc1O	none (no result: JMJD2A Tudor, BAZ2B block, HP1b binding inh, Six1-Eya2 blk, CtBP-E1A inh)
COCC(C)NCc1cccc2ccccc12 (stereo unspecified)	JMJD2A Tudor 31.6µM, TDP1 inh inconclusive (no result: CtBP-E1A inh)
O=C(Cc1ncc(C(F)(F)F)cc1Cl)NCc1cccnc1	none (no result: TDP1 inh)
Cc1cc(C)cc(NC(=O)c2c(C)oc3nc(C)nc(N4CCCC4)c23)c1	none (no result: Six1-Eya2 blk, CtBP-E1A inh)
Cc1nc(-n2[nH]c3c(c2=O)CCCC3)[nH]c(=O)c1Cc1ccccc1	JMJD2A Tudor inconclusive, BAZ2B block inconclusive, Six1-Eya2 blk inconclusive, CtBP-E1A inh inconclusive
COc1ccc(N(CC(=O)N2CCN(c3ccc(F)cc3)CC2)S(=O)(=O)c2c(C)nn(C)c2C)cc1	none (no result: BAZ2B block, Six1-Eya2 blk, CtBP-E1A inh)
CCN1CCN(C(=S)NC(=O)c2cccs2)CC1	JMJD2A Tudor 8.91µM, BAZ2B block inconclusive
O=C(CSc1ncc(-c2ccc(F)cc2)n1Cc1ccco1)Nc1nccs1	none
CC(CCc1ccccc1)NCc1cccc2ccccc12 (stereo unspecified)	JMJD2A Tudor 25.1µM (no result: TDP1 inh, CtBP-E1A inh)
C/C(=C\c1cccc(Cl)c1Cl)C(=O)c1c(C)cc(C)[nH]c1=O	none (no result: TDP1 inh, CtBP-E1A inh)
Cc1cccc(CC(=O)NCCc2csc(-c3ccc(C(F)(F)F)cc3)n2)c1	none (no result: Six1-Eya2 blk, CtBP-E1A inh)
O=C(c1c(F)cccc1F)N(Cc1ccccn1)C1CC1	BAZ2B block 79µM
CCOc1c(O)ccc(/C=C2\SC(=S)NC2=O)c1[N+](=O)[O-]	JMJD2A Tudor inconclusive, BAZ2B block 39.8µM, HP1b binding inh inconclusive
CCNc1ccc(Br)cc(C(=O)/C=C/c2ccccc2Cl)c1=O	JMJD2A Tudor 44.7µM (no result: TDP1 inh, BAZ2B block)
CCOC(=O)C1=C(Cn2cnc3ccccc32)NC(=O)NC1c1ccc(OC)cc1 (stereo unspecified)	BAZ2B block 56.2µM
Cc1cc(=O)[nH]c(-n2[nH]c3c(c2=O)CCCC3)n1	JMJD2A Tudor 2.2µM, BAZ2B block 13µM, Six1-Eya2 blk inconclusive, CtBP-E1A inh inconclusive
CCOc1ccccc1NC1=C(OC)C(=O)C(Nc2ccccc2OCC)=C(OC)C1=O	JMJD2A Tudor 7.1µM, HP1b binding inh 8.9µM (no result: TDP1 inh, BAZ2B block)
O=[N+]([O-])c1cccc(-c2nc(-c3cccs3)c(-c3cccs3)[nH]2)c1	BAZ2B block inconclusive, HP1b binding inh inconclusive, Six1-Eya2 blk inconclusive, CtBP-E1A inh inconclusive
Oc1ccc(/C=N/Nc2nccnc2Cl)c(O)c1	JMJD2A Tudor 50µM, BAZ2B block 14µM, Six1-Eya2 blk -92, CtBP-E1A inh -96
O=C(/C=C/c1ccc([N+](=O)[O-])cc1)OCC(=O)N1CCCCCC1	CtBP-E1A inh -72.2 (no result: BAZ2B block)
Clc1cc2cccnc2c2ccccc12	none
